Measurements published in PubChem BioAssay (NCATS).
Results filed as inconclusive are left out. Calls of active or inactive are those of the source. Calls follow the shape of the dose curve; as a rule, active = well fitted cell-killing curve with a large enough effect; inconclusive = small, poorly fitted or top-dose-only effect, or effect the other way; inactive = flat fitted curve, though single readings scatter.

Legend:
Test in all cases: Primary qHTS to identify gynecologic anti-cancer compounds using libraries of approved drugs and bioactive compounds (AID 1345084); also: nearly all actives have a fitted effect of over 55% in size
C33A = conditions: Gynecologic cancer cell panel viability, ATPlite luminescence, 48 h; series mostly up to 57.5 µM
Procedure, shortened: (§1)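 Cell viability after 48 h drug treatment, ATPlite luminescence readout; five doses.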

CAOV3 = conditions: Gynecologic cancer cell panel viability, ATPlite luminescence, 48 h; series mostly up to 57.5 µM
Procedure, shortened: as §1

CASKI = conditions: Gynecologic cancer cell panel viability, ATPlite luminescence, 48 h; series mostly up to 57.5 µM
Procedure, shortened: as §1

Es-2 = conditions: Gynecologic cancer cell panel viability, ATPlite luminescence, 48 h; series mostly up to 57.5 µM
Procedure, shortened: as §1

HeLa = conditions: Gynecologic cancer cell panel viability, ATPlite luminescence, 48 h; series mostly up to 57.5 µM
Procedure, shortened: as §1

Hek293T = conditions: Gynecologic cancer cell panel viability, ATPlite luminescence, 48 h, control line for the selectivity index; series mostly up to 57.5 µM
Procedure, shortened: as §1

JEG-3 = conditions: Gynecologic cancer cell panel viability, ATPlite luminescence, 48 h; series mostly up to 57.5 µM
Procedure, shortened: as §1

OV90 = conditions: Gynecologic cancer cell panel viability, ATPlite luminescence, 48 h; series mostly up to 57.5 µM
Procedure, shortened: as §1

PA-1 = conditions: Gynecologic cancer cell panel viability, ATPlite luminescence, 48 h; series mostly up to 57.5 µM
Procedure, shortened: as §1

SKOV3 = conditions: Gynecologic cancer cell panel viability, ATPlite luminescence, 48 h; series mostly up to 57.5 µM
Procedure, shortened: as §1

Tov-21-G = conditions: Gynecologic cancer cell panel viability, ATPlite luminescence, 48 h; series mostly up to 57.5 µM
Procedure, shortened: as §1

Tov112D = conditions: Gynecologic cancer cell panel viability, ATPlite luminescence, 48 h; series mostly up to 57.5 µM
Procedure, shortened: as §1
% is scaled to controls: 0 for no effect and ±100 for the full control effect.

C[C@H]1[C@H](C)CC[C@]2(C(=O)OC3OC(CO)C(O)C(O)C3O)CC[C@]3(C(=O)O)C(=CCC4[C@@]5(C)CC[C@H](O[C@@H]6O[C@@H](C)[C@H](OC7OC(CO)C(O)C(O)C7O)[C@@H](O)[C@H]6O)C(C)(C)C5CC[C@]43C)[C@H]12 (stereo partly specified)
inactive: activity change, negative = cytotoxicity (C33A) -28.6% [at 11.6 µM] | activity change, negative = cytotoxicity (CAOV3) 3.53% [at 11.6 µM] | activity change, negative = cytotoxicity (CASKI) 6.49% [at 11.6 µM] | activity change, negative = cytotoxicity (Es-2) 4.54% [at 11.6 µM] | activity change, negative = cytotoxicity (HeLa) -0.904% [at 11.6 µM] | activity change, negative = cytotoxicity (Hek293T) 6.98% [at 11.6 µM] | activity change, negative = cytotoxicity (JEG-3) 7.38% [at 11.6 µM] | activity change, negative = cytotoxicity (OV90) 2.97% [at 11.6 µM] | activity change, negative = cytotoxicity (PA-1) -4.62% [at 11.6 µM] | activity change, negative = cytotoxicity (SKOV3) 0% [at 11.6 µM] | activity change, negative = cytotoxicity (Tov-21-G) 0.351% [at 11.6 µM] | activity change, negative = cytotoxicity (Tov112D) -1.72% [at 11.6 µM]

COC(=O)C1=C[C@@H](O)[C@@H](O)[C@H](O[C@@H]2O[C@H](CO)[C@@H](O)[C@H](O)[C@H]2OC(=O)/C=C/c2ccccc2)C1
inactive: Potency (C33A) | Potency (CAOV3) | outcome (CASKI) | Potency (Es-2) | Potency (HeLa) | Potency (Hek293T) | Potency (JEG-3) | Potency (OV90) | Potency (PA-1) | Potency (SKOV3) | Potency (Tov-21-G) | Potency (Tov112D)

O=C(OC[C@H]1O[C@@H](Oc2ccccc2COC(=O)C2(O)C=CCCC2O)[C@H](O)[C@@H](O)[C@@H]1O)c1ccccc1 (stereo partly specified)
inactive: Potency (C33A) | Potency (CAOV3) | outcome (CASKI) | Potency (Es-2) | Potency (HeLa) | Potency (Hek293T) | Potency (JEG-3) | Potency (OV90) | Potency (PA-1) | Potency (SKOV3) | Potency (Tov-21-G) | Potency (Tov112D)

CCCSc1nc(NC2CC2c2ccc(F)c(F)c2)c2nnn(C3CC(OCCO)C(O)C3O)c2n1 (stereo unspecified)
inactive: Potency (C33A) | Potency (CAOV3) | outcome (CASKI) | Potency (Es-2) | Potency (HeLa) | Potency (Hek293T) | Potency (JEG-3) | Potency (OV90) | Potency (PA-1) | Potency (SKOV3) | Potency (Tov-21-G) | Potency (Tov112D)

Cc1cn(C[C@H](N)C(=O)O)c(=O)n(Cc2ccsc2C(=O)O)c1=O
inactive: Potency (C33A) | Potency (CAOV3) | outcome (CASKI) | Potency (Es-2) | Potency (HeLa) | Potency (Hek293T) | Potency (JEG-3) | Potency (OV90) | Potency (PA-1) | Potency (SKOV3) | Potency (Tov-21-G) | Potency (Tov112D)

C[C@@]1(C(=O)O)CCC[C@@]2(C)C3=CC[C@H]4C[C@@]3(CC[C@H]12)CC4(O)CO (stereo partly specified)
inactive: Potency (C33A) | Potency (CAOV3) | outcome (CASKI) | Potency (Es-2) | Potency (HeLa) | Potency (Hek293T) | Potency (JEG-3) | Potency (OV90) | Potency (PA-1) | Potency (SKOV3) | Potency (Tov-21-G) | Potency (Tov112D)

CC1=C[C@H]2[C@@H](CC1=O)[C@H](C)C[C@H](O)[C@H]2C(C)C
inactive: Potency (C33A) | Potency (CAOV3) | outcome (CASKI) | Potency (Es-2) | Potency (HeLa) | Potency (Hek293T) | Potency (JEG-3) | Potency (OV90) | Potency (PA-1) | Potency (SKOV3) | Potency (Tov-21-G) | Potency (Tov112D)

O=C(O)[C@H]1Cc2ccccc2CN1
inactive: activity change, negative = cytotoxicity (C33A) -12.5% [at 6.55 µM] | activity change, negative = cytotoxicity (CAOV3) 20.2% [at 6.55 µM] | activity change, negative = cytotoxicity (CASKI) -0.242% [at 6.55 µM] | activity change, negative = cytotoxicity (Es-2) -0.653% [at 6.55 µM] | activity change, negative = cytotoxicity (HeLa) 1.2% [at 6.55 µM] | activity change, negative = cytotoxicity (Hek293T) 13.1% [at 6.55 µM] | activity change, negative = cytotoxicity (JEG-3) 1.96% [at 6.55 µM] | activity change, negative = cytotoxicity (OV90) 0.2% [at 6.55 µM] | activity change, negative = cytotoxicity (PA-1) 3.48% [at 6.55 µM] | activity change, negative = cytotoxicity (SKOV3) 14.2% [at 6.55 µM] | activity change, negative = cytotoxicity (Tov-21-G) 4.78% [at 6.55 µM] | activity change, negative = cytotoxicity (Tov112D) 19.2% [at 6.55 µM]

CC(C)(CC(=O)N1CCCC1)NCC(=O)N1C[C@@H](F)C[C@H]1C#N
inactive: Potency (C33A) | Potency (CAOV3) | outcome (CASKI) | Potency (Es-2) | Potency (HeLa) | Potency (Hek293T) | Potency (JEG-3) | Potency (OV90) | Potency (PA-1) | Potency (SKOV3) | Potency (Tov-21-G) | Potency (Tov112D)

Cc1ncc([N+](=O)[O-])n1C[C@H](O)CN1CCOCC1
inactive: Potency (C33A) | Potency (CAOV3) | outcome (CASKI) | Potency (Es-2) | Potency (HeLa) | Potency (Hek293T) | Potency (JEG-3) | Potency (OV90) | Potency (PA-1) | Potency (SKOV3) | Potency (Tov-21-G) | Potency (Tov112D)

C/C(=C\CC[C@H](CO)[C@@H]1CC[C@]2(C)C3=C(CC[C@@]12C)[C@@]1(C)CCC(=O)C(C)(C)C1CC3)C(=O)O (stereo partly specified)
inactive: Potency (C33A) | Potency (CAOV3) | outcome (CASKI) | Potency (Es-2) | Potency (HeLa) | Potency (Hek293T) | Potency (JEG-3) | Potency (OV90) | Potency (PA-1) | Potency (SKOV3) | Potency (Tov-21-G) | Potency (Tov112D)

O=C(c1c2ccccc2cc2ccccc12)N1CCC(N2CCC[C@@H](C(=O)N3CCOCC3)C2)CC1
inactive: Potency (C33A) | Potency (CAOV3) | outcome (CASKI) | Potency (Es-2) | Potency (HeLa) | Potency (Hek293T) | Potency (JEG-3) | Potency (OV90) | Potency (PA-1) | Potency (SKOV3) | Potency (Tov-21-G) | Potency (Tov112D)

COc1c2ccoc2nc2c(OC)c(O[C@@H]3O[C@@H](C)[C@H](O)[C@@H](O[C@@H]4O[C@H](CO)[C@@H](O)[C@H](O)[C@H]4O)[C@H]3OC(C)=O)ccc12
inactive: Potency (C33A) | Potency (CAOV3) | outcome (CASKI) | Potency (Es-2) | Potency (HeLa) | Potency (Hek293T) | Potency (JEG-3) | Potency (OV90) | Potency (PA-1) | Potency (SKOV3) | Potency (Tov-21-G) | Potency (Tov112D)
